This passage reports inhibition results from ChEMBL document CHEMBL3433997, “St. Jude Leishmania screening dataset” (2016).

What all share (format): functional
The target in experiment [1] is Solute carrier family 2, facilitated glucose transporter member 1 (Homo sapiens) (UniProt P11166). Briefly: ST_JUDE_LEISH: Cytotoxicity at 2uM final concentration against transgenic Leishmania Mexicana promastigotes LmGLUT1 that are glucose transport deficient and complemented with the human glucose transporter GLUT1. Activity is measured by DNA content using SYBR green in vitro.

Experiment [2] deals with Hexose transporter 1 (Plasmodium falciparum) (UniProt O97467). Nature of the experiment: ST_JUDE_LEISH: Cytotoxicity at 2uM final concentration against transgenic Leishmania Mexicana promastigotes LmPfHT that are glucose transport deficient and complemented with the Plasmodium falciparum hexose transporter. Activity is measured by DNA content using SYBR green in vitro.
In experiment [3] the target is Glucose transporter (Leishmania mexicana) (UniProt O61059). Briefly: ST_JUDE_LEISH: Cytotoxicity at 2uM final concentration against transgenic Leishmania Mexicana promastigotes LmGT2 that are glucose transport deficient and complemented with the L. Mexicana glucose transporter 2. Activity is measured by DNA content using SYBR green in vitro.

Chain of Solute carrier family 2, facilitated glucose transporter member 1 (Homo sapiens) (P11166 whole entry): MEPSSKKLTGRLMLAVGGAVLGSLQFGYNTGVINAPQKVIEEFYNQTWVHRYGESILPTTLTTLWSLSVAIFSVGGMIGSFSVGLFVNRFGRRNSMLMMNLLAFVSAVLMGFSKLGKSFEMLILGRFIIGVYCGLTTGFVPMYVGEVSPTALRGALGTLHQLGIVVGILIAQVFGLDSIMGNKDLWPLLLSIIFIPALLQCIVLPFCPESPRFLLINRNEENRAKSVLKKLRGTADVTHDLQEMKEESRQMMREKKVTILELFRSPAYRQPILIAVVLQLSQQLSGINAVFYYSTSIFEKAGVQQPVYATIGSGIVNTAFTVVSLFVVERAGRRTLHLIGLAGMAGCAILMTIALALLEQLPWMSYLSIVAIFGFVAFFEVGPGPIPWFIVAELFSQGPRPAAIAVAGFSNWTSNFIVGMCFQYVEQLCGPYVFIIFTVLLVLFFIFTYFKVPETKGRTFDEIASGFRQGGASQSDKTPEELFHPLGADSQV

For the compound `CC(C)CN(c1nc(C(=O)NNC(=O)[C@H](CC2CC2)NC(=O)c2cc3cc(OCCN(C)C)ccc3o2)cs1)C1CC1`, the inhibition – broadly, the relative decrease from the control value, in per cent – was 6.19% in experiment [1], 6.53% in experiment [2] and 7.9% in experiment [3].

For the compound `COc1ccc2nccc([C@@H](O)CN3CCC(NCc4cc5ccccc5[nH]4)CC3)c2n1`, the values for the inhibition in experiment [1], in experiment [2] and in experiment [3] were 46%, 59.2% and 62.5%, respectively.

As for `Cc1ccoc1C(=O)Nc1cccc(-c2cccc(-c3nc4cccc(C)c4[nH]3)c2)c1`, the inhibition is 7.85% in experiment [1], 5.09% in experiment [2] and 4.05% in experiment [3].

On to `CCC[C@@H]([C@@H](CC1CCC(C)CC1)C(=O)N[C@@H](CO)C(=O)Nc1nccs1)N(O)C=O` (stereo partly drawn), for which the inhibition in experiment [1] worked out at 1.25%; in experiment [2], 2.18%; in experiment [3], 1.54%.

As to `CCN(c1ccc(F)cc1)S(=O)(=O)c1cc(Br)cc2c1N(C(=O)C1CC1)CC2`, the inhibition in experiment [1] is 0.4%; in experiment [2] it was 1.32%; in experiment [3], 3.74%.

For `Cc1c(OC(C)C)nc2ccccc2c1C(=O)N[C@H](c1cccc(F)c1)C1CC1`, the results for the inhibition in experiment [1], in experiment [2] and in experiment [3] were 0.15%, -0.55% and -0.32%, respectively.

For the compound `FC(F)(F)c1ccc2[nH]c(-c3ccc(-c4ccc(CNCC5CCCO5)cc4)s3)nc2c1` (stereo not drawn), the inhibition in experiment [1] was -1.55%; in experiment [2], 0.38%; in experiment [3], -1.62%.

`CCCCCCNC(=O)C1Cc2c([nH]c3ccccc23)C2(CCN(CCc3ccccc3)CC2)N1` (stereo not drawn): the inhibition was 2.97% in experiment [1], 0.47% in experiment [2] and 0.55% in experiment [3].

Regarding `COc1ccc(S(=O)(=O)N2CCCc3ccc(Br)cc32)cc1N1CCN(C(=O)C(Cl)(Cl)Cl)CC1`, the inhibition in experiment [1] came out at 2.54%; in experiment [2], 2.99%; in experiment [3], 1.28%.

`Nc1cccc(CNCc2cccc(-c3cccc(-c4nc5cc(F)ccc5[nH]4)c3)c2)c1`: the inhibition was 0.35% in experiment [1], 0.35% in experiment [2] and -0.66% in experiment [3].

As for `CCN(CC)Cc1ccc2c(=O)cc(CCc3cccc(F)c3F)n(CC(=O)N(Cc3ccc(-c4ccc(C(F)(F)F)cc4)cc3)C(C)C)c2c1`, the inhibition in experiment [1] was 1.44%; in experiment [2], 2%; in experiment [3] it was -0.21%.
